From PubChem BioAssay come the findings set out here.

Molecules are shown by their SMILES. Active and inactive are the calls of the source. Unless noted, the rule behind the calls is not given here.

Assay [1] is described as follows: compounds binding Alexa647 anti-His antibody – biochemical, small-molecule microarray, 635 nm fluorescence, artefact control for SMM control protein annotation, primary screen (AID 1128).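 Note: score merges feature fluorescence with signal-to-noise for each printed compound spot.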 Particulars: higher = more signal.
The test system of assay [2] is Human papillomavirus type 1a E7 protein (residues 1-88). Description: HPV1a E7 small-molecule binders, primary screen, biochemical, small-molecule microarray, residues 1-88, 635 nm (AID 1129). The following applies: small-molecule microarray binding, fluorescence 635 nm; higher = more signal.
In assay [3] the target is Focal adhesion kinase 1 (Homo sapiens) (UniProt Q05397). As to the kind of experiment: PTK2 protein binding on printed compound slides – biochemical, small-molecule microarray, 635/667 nm fluorescence, BSA, DTT, primary screen (AID 1130).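 Note: composite of spot emission at 667 nm and signal to noise over triplicate slides.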 The following applies: 635 nm fluorescence, higher = more signal.
Chain of Focal adhesion kinase 1 (Homo sapiens) (Q05397 whole entry, looked up): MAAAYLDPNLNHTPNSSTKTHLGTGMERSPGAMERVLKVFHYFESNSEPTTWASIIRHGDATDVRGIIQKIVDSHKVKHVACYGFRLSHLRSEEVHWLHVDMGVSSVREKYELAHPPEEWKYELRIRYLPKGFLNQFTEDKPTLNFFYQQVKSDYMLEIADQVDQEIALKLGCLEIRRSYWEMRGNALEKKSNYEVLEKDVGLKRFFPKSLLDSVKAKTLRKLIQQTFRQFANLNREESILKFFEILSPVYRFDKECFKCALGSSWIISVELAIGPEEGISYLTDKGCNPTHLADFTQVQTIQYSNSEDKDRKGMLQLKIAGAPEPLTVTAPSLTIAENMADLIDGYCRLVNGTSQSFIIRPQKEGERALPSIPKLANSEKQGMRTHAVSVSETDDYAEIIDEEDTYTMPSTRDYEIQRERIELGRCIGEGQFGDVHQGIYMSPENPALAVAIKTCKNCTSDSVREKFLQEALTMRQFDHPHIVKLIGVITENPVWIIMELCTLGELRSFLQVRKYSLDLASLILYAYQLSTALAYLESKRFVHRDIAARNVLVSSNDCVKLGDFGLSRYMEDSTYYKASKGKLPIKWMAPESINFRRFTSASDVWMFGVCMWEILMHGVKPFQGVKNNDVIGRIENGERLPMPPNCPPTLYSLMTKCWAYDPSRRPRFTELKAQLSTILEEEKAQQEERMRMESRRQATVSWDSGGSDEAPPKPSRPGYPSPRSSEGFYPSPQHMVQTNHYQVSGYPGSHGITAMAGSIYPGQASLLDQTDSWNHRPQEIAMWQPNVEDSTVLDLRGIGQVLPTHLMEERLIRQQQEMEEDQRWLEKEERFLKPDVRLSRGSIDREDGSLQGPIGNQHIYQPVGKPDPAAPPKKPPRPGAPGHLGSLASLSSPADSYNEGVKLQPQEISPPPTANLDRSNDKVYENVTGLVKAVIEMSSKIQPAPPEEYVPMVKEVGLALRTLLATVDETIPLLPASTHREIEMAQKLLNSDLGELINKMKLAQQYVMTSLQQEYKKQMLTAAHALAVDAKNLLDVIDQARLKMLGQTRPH
Assay [4] relates to Fibrinogen (Alexa647-labelled). As to the kind of experiment: Alexa647-fibrinogen binding to printed small molecules – biochemical, small-molecule microarray, 635/667 nm fluorescence, artefact control for SMM control-protein annotation, profiling panel (AID 1131).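 Note: z-score merges 667 nm fluorescence with per-spot signal-to-noise over triplicate slides.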 The following applies: fibrinogen-A647 binding fluorescence, higher = more signal.
Assay [5] deals with Follistatin (Homo sapiens) (UniProt P19883). As to the kind of experiment: FST protein binding to printed compounds – biochemical, small-molecule microarray, 635/667 nm fluorescence, primary screen (AID 1132). The following applies: 635 nm fluorescence, higher = more signal.
Chain of Follistatin (Homo sapiens) (P19883 whole entry, looked up): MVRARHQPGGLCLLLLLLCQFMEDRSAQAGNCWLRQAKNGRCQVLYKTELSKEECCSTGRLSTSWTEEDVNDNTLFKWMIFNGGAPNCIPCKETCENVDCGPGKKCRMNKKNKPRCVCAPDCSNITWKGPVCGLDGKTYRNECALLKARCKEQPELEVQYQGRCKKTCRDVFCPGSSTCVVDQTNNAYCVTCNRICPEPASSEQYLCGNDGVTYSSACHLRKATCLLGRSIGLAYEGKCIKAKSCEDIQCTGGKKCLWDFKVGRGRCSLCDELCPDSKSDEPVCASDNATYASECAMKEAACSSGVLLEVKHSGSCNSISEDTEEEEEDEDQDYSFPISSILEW
The target in assay [6] is Fibroblast growth factor 2 (Homo sapiens) (UniProt P09038). As to the kind of experiment: basic fibroblast growth factor binding to printed compounds – biochemical, small-molecule microarray, 635/667 nm fluorescence, primary screen (AID 1133). The following applies: FGF2, fluorescence 635/667, higher = more signal.
Chain of Fibroblast growth factor 2 (Homo sapiens) (P09038 whole entry, looked up): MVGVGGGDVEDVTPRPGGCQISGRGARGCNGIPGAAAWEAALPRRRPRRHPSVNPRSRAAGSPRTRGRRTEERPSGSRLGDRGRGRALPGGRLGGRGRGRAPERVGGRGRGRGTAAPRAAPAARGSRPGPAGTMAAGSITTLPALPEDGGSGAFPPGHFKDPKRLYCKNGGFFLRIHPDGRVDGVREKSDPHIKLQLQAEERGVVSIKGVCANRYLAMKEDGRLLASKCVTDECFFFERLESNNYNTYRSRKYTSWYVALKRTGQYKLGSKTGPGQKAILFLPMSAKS
Assay [7] is described as follows: JC-1 mitochondrial potential readout, lung cancer cells – cell-based, A549, JC-1 fluorescence, basal, 24 h, 100 nL, profiling panel (AID 1138).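 Note: A549 lung adenocarcinoma cells under basal conditions with no added stimulus; test concentration not given here.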 Particulars: higher = more signal.
In assay [8] the test system is Lefty1. As to the kind of experiment: Lefty1 protein binding to printed compounds – biochemical, small-molecule microarray, 635/667 nm fluorescence, primary screen (AID 1139). Particulars: fluorescence 635/667, higher = more signal.
Assay [9] relates to wheat germ agglutinin (Triticum aestivum), Alexa647-labelled. As to the kind of experiment: Alexa647-WGA lectin binding to printed small molecules – biochemical, small-molecule microarray, 635/667 nm fluorescence, artefact control for SMM control-protein annotation, profiling panel (AID 1140).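 Note: score merges 667 nm feature emission with signal to noise over triplicate slides.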 Particulars: WGA-A647 binding, 635 nm fluorescence, higher = more signal.
The target in assay [10] is Luciferin 4-monooxygenase (Photinus pyralis) (UniProt P08659). Description: inhibition of purified Photinus pyralis luciferase – biochemical, luminescence, purified enzyme, 2006 set, primary screen (AID 1141).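 Note: cell-free assay with purified firefly luciferase at 100 ng per well in PBS; test concentration not given here.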 Particulars: purified firefly luciferase, SteadyGlo luminescence, 30 min; higher = more signal, called active from +8 up or from −8 down.
Chain of Luciferin 4-monooxygenase (Photinus pyralis) (P08659 whole entry, looked up): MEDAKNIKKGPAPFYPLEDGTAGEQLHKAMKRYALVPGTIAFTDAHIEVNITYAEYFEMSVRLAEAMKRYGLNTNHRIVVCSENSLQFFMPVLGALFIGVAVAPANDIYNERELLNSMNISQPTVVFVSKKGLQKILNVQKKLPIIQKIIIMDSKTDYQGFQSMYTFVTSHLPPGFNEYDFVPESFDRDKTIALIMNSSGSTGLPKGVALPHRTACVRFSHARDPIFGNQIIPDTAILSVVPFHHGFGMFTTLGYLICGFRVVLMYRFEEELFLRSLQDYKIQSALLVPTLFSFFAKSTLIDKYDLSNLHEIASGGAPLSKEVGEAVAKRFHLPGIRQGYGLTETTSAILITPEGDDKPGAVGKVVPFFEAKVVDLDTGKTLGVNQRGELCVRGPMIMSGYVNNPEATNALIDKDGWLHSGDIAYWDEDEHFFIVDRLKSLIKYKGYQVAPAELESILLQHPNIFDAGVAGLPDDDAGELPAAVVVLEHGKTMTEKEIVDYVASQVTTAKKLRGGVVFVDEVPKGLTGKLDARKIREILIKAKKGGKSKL
The test system of assay [11] is Wnt5a (protein binding on small-molecule microarray). Description: small molecules binding Wnt5a protein – biophysical, small-molecule microarray, 635/667 nm fluorescence, primary screen (AID 1142).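 Note: fluorescence read at 667 nm with signal to noise per printed feature.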 Particulars: 635 nm fluorescence, higher = more signal.
Assay [12] in a line: ATP-based viability of Huh7 replicon cells – cell-based, CellTiter-Glo luminescence, basal, 48 h, cytotoxicity control for HCV replication inhibitor project, primary screen (AID 1143).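 Note: Huh7 hepatoma cells carrying a hepatitis C replication reporter with no stimulus; test concentration not given here.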 Particulars: higher = more signal, called active from +8 up or from −8 down.
Assay [13] can be described thus: Pseudomonas biofilm growth suppression – PAO1 strain, BacTiter-Glo luminescence, LB-PBS, primary screen (AID 1144). Particulars: P. aeruginosa PAO1 biofilm, 12 h, higher = more signal.
Assay [14] can be described thus: basal CRE-LacZ reporter activity in PC12 – cell-based, unstimulated, primary screen (AID 1145). Particulars: no forskolin, luminescence, 4.5 h, higher = more signal, called active from +8 up or from −8 down.
Assay [15] in a line: forskolin-driven CRE-LacZ activity in PC12 – cell-based, CRE-LacZ reporter, forskolin-stimulated, primary screen (AID 1146).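 Note: PC12 cells with 6xCRE LacZ reporter stimulated by forskolin 10 µM; beta-galactosidase reporter signal reflecting CREB driven transcription.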 Particulars: luminescence, 4.5 h, higher = more signal, called active from +8 up or from −8 down.
Assay [16] concerns the target Streptavidin (Streptomyces avidinii) (UniProt P22629). As to the kind of experiment: compounds binding control protein streptavidin – biophysical, small-molecule microarray, 635/667 nm fluorescence, artefact control for SMM compound annotation, primary screen (AID 1147).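 Note: signal reflects streptavidin binding to arrayed compounds as a control protein.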 Particulars: higher = more signal.
Assay [17] is described as follows: probe aInhba binding on compound microarray – biochemical, small-molecule microarray, 635/667 nm fluorescence, primary screen (AID 1148).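 Note: score merges 667nm spot fluorescence with signal-to-noise for antibody binding to printed compounds.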 Particulars: higher = more signal.
Assay [18] addresses Torsin-1A (Homo sapiens) (UniProt O14656). Description: TOR1A wild-type binding on microarray – cell lysate, small-molecule microarray, lysate, 635/667 nm, primary screen (AID 1149). The following applies: COS7 hTOR1A-WT lysate, 635 nm fluorescence, higher = more signal.
Assay [19] has the same target. Description: torsin A mutant lysate binding on microarrays – cell lysate, small-molecule microarray, COS7 lysate, 635/667 nm fluorescence, primary screen (AID 1150).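 Note: score pools 667 nm emission and signal to noise measuring lysate protein binding.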 The following applies: COS7 hTOR1A mutant lysate, 635 nm fluorescence, higher = more signal.
The subject of assay [20] is Sonic hedgehog protein (Shh). As to the kind of experiment: Sonic hedgehog microarray binding compounds – biochemical, small-molecule microarray, 635/667 nm fluorescence, primary screen (AID 1151).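 Note: Shh protein binding to compounds spotted on small-molecule microarray slides; score combines spot fluorescence intensity with signal-to-noise across triplicate slides.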 The following applies: 635 nm fluorescence, higher = more signal.

Chain of Streptavidin (Streptomyces avidinii) (P22629 whole entry, looked up): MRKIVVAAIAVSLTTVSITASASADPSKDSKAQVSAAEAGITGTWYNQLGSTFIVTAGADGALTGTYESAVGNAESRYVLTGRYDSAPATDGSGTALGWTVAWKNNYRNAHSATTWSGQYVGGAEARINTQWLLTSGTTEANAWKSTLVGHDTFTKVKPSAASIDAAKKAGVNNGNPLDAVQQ
Chain of Torsin-1A (Homo sapiens) (O14656 whole entry, looked up): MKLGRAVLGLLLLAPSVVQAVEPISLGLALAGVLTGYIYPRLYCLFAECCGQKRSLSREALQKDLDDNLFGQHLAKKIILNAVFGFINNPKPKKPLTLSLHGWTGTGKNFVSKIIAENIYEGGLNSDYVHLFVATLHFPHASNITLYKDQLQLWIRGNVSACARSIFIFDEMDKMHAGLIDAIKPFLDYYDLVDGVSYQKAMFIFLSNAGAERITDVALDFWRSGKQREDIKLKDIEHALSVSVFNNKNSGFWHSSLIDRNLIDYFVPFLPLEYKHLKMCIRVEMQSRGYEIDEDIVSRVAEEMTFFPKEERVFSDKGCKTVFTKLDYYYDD

With `Cc1ccc(S[C@]2(C(=O)NCCN3CCOCC3)CC(=O)N(Cc3cc(C(F)(F)F)cc(C(F)(F)F)c3)[C@@H]2c2ccc(CO)cc2I)cc1`, the composite z-score in assay [1] was -1.02; in [2], -0.27; in assay [3], 0.414; in assay [4] it was -0.46; in assay [5], 0.016; in assay [6], -1.13. The composite z-score in assay [8] was -0.304; in assay [9] it was 0.0101; in assay [11], -0.314; in [16], -0.71; in assay [17] it was -0.183; in [18], -2. Also, the composite z-score is 0.561 in [19] and -0.4 in assay [20]. Moreover, the z-score in [7] was 0.164; in assay [10], 1.31 (inactive); in [12], -2.42 (inactive); in [13], -0.956 (inactive); in assay [14], 0.389 (inactive); in assay [15], -0.0376 (inactive).

For `CCOC(=O)C[C@H]1[C@H](OC(=O)c2ccc(-c3ccccc3)cc2)[C@@H](NC(=O)c2ccc3ccccc3c2)c2cc(OCCCO)ccc2N1C(=O)Cc1ccc(OC)cc1`, the composite z-score in [1] was -0.034; in assay [2], 0.401; in assay [3] it was 0.463; in [4] it was 0.536; in [5], -0.187; in assay [6] it was -0.0546. Moreover, the composite z-score in [8] was -0.154; in [9], -0.006; in [11], 0.266; in assay [16], -0.0829; in assay [17], -0.0954; in assay [18], 0.0044. Further, the composite z-score was -0.497 in assay [19] and -0.0004 in assay [20]. Moreover, the z-score in [7] was -0.0901; in assay [10] it was 1.13 (inactive); in [12] it was 0.359 (inactive); in assay [13] it was -0.599 (inactive); in assay [14], -1.01 (inactive); in assay [15], 0.809 (inactive).

In the case of `COc1ccc(CCNC(=O)[C@@H]2c3ccccc3C(=O)N(Cc3ccc(OC(F)(F)F)cc3)[C@H]2c2ccc(CO)cc2)cc1`, the composite z-score in assay [1] came to 1.66; in assay [2] it was 0.901; in assay [3] it was 0.658; in [4], 0.0913; in assay [5], 1.18; in assay [6], 0.494. The composite z-score in assay [8] was 0.147; in assay [9] it was 0.213; in assay [11], 0.446; in [16], -0.0886; in assay [17], -0.0465; in assay [18], -0.271. Moreover, the composite z-score in [19] was 0.366; in assay [20], -0.144. For the same compound, the z-score in [7] is 1.48; in [10], -0.243 (inactive); in assay [12] it was -2.71 (inactive); in assay [13], -0.676 (inactive); in [14] it was -0.475 (inactive); in [15] it was -0.206 (inactive).

For `COCCCNC(=O)[C@@]1(c2ccc([N+](=O)[O-])cc2)CC(=O)N(CC23CC4CC(CC(C4)C2)C3)[C@@H]1c1ccc(CO)cc1`, the composite z-score in assay [1] was found to be 0.344; in assay [2], 1.18; in assay [3], 0.745; in assay [4] it was 0.799; in assay [5], 1.27; in assay [6] it was 1.62. For the same compound, the composite z-score in assay [8] was 0.983; in assay [9] it was 0.203; in assay [11] it was 0.459; in assay [16], 0.0765; in [17] it was -0.0018; in [18], 1.02. The composite z-score in [19] turned out to be 0.894; in assay [20] it was 2.13. The z-score is 0.846 in assay [7]; 0.183 (inactive) in assay [10]; -4.39 (inactive) in assay [12]; -1.51 (inactive) in [13]; -0.179 (inactive) in assay [14]; -0.284 (inactive) in [15].

Turning to `CC(C)NC(=O)[C@@]1(Cc2ccccc2I)c2ccccc2C(=O)N(Cc2ccccc2)[C@H]1c1ccc(CO)cc1`, the composite z-score worked out at 3.2 in assay [1]; 1.19 in [2]; 1.05 in [3]; 0.387 in [4]; 1.29 in assay [5]; 1.07 in assay [6]. Also, the composite z-score was 1.19 in assay [8]; 0.131 in assay [9]; 0.107 in assay [11]; 0.0632 in assay [16]; 0.817 in [17]; 0.484 in assay [18]. Also, the composite z-score was -0.181 in [19] and 1.39 in assay [20]. The z-score is 0.188 in assay [7]; 0.277 (inactive) in [10]; -2.05 (inactive) in assay [12]; -0.549 (inactive) in [13]; -0.231 (inactive) in [14]; 0.0359 (inactive) in [15].
